This is an account of results in ChEMBL document CHEMBL3988442, “University of Dundee, Small-Polar-MMV Screening Library” (2021).

Each structure is given as a SMILES string. Hit rate of the full screen: of about 66,000 compounds, about 960 (1.5%) showed an effect of 50% or more. The list comes from a sample in which strong results are over-represented; it also holds similar structures and randomly drawn compounds.

The subject of this test is Trypanosoma brucei. Put plainly: Trypanosoma brucei 72 hour study. In kind it is functional, organism-based. Further details: scale not given: in the data most compounds retested in dose-response had high values.

As for `Cc1cc(C)c2cc(CNCc3ccccc3)c3nn(C)c(=O)n3c2c1`, the “Percent Effect” value (30.3 µM, […]) was 17.22%.

Turning to `Cc1cc(C)c(C#N)c(NCCn2cnnc2C(C)C)n1`, the “Percent Effect” value (30 µM, 30.03 µM) is on record as -40.75%.

On to `CC(C)c1ncc2c(n1)CN(Cc1cccc3c1OCCO3)CC2`, for which the “Percent Effect” value (30 µM, 30.03 µM) is reported as 65.77%. For the molecule `Cc1nn(CCO)c(C)c1-c1cc(C(C)(C)C)nc(N)c1C#N`, under “30.3 µM, […]”, the “Percent Effect” value is 0.04143%. Same read-out and setting: in the case of `CNC(=O)[C@@H]1C[C@H]2CN(C(=O)c3ccco3)C[C@H]2N1C(C)C.O=C(O)C(F)(F)F` it was -12.88%. Still for that read-out and setting: in the case of `Cc1ccc(-n2cc(CN3CCOCC3)c(-c3cccc(C)c3)n2)cc1` it was 3.807%; in that of `Cc1cc(CN2CCC(CNS(=O)(=O)c3ccc(Br)s3)CC2)c(C)o1`, 55.92%. With `CCCc1cncnc1N1CCC(NCc2ccc(O)cc2)CC1`, the “Percent Effect” value (30 µM, 30.03 µM) worked out at 63.63%. As for `CN1CCCC(c2ccnc(C(=O)NC3CC3)c2)C1` (configuration not stated), under “30.3 µM, […]”, the “Percent Effect” value stood at -4.506%.

For `O=C(O)C(F)(F)F.c1ccc2c(c1)N(CC1CCOC1)CC21CCN(c2cnccn2)CC1` (configuration not stated), the “Percent Effect” value (30.3 µM, […]) was 99.95%. Regarding `CC[C@H](C)[C@H](N)C(=O)N1CC(=O)c2sc(Nc3ccc(F)cc3)nc2C1`, under “30.3 µM, […]”, the “Percent Effect” value was found to be 54.3%. The same measure, in the same setting: to `COc1ccc(CN2CCc3nc4ccsc4c(=O)n3CC2)c(C)c1C` belongs 7.671%. Same read-out and setting: in the case of `O=C(Cc1cccnc1)NC1COc2ccccc2C1=O` (configuration not stated) it was -65.37%; in that of `Cc1cc(C)n(CC2CN(c3nnc(C)c(C)c3C#N)CCO2)n1` (configuration not stated), 5.324%; in that of `CN(C)CCn1c2c(ccc1=O)CC(NC(=O)NC1CCCC1)CC2.O=C(O)C(F)(F)F` (configuration not stated), -38.22%. On the same count and under the same terms, to `CC(C)C(=O)N1CCCC2(C1)CN(c1nncs1)CCO2.O=C(O)C(F)(F)F` (configuration not stated) belongs -91.97%; to `NCC1CN(C(=O)Cn2ncc(N3CCCCC3)cc2=O)CCO1` (configuration not stated), 7.872%.

For `C/C=C(\C)CN(CCN1CCOCC1)Cc1ccco1`, where the note is “30.3 µM, […]”, the “Percent Effect” value is on record as -0.5994%. `CN1CC(=O)N(c2ccccc2)CC12CCN(C(=O)c1ccnnc1)C2.O=C(O)C(F)(F)F` (configuration not stated): the “Percent Effect” value (30.3 µM, […]) is given as -13.49%. In the case of `O=C(Nc1cccc(CN2CCOC2=O)c1)N1CCCC1`, the “Percent Effect” value (30 µM, 30.03 µM) is on record as -2.123%. For `O=C(c1csc2nc(-c3ccc(Cl)cc3)cn12)N1CCCC(CO)C1` (configuration not stated), the “Percent Effect” value (30 µM, 30.03 µM) is given as -27.9%. With `Cc1cc(N2C[C@H](C3CC3)[C@@H](N)C2)nc(N2CCCCC2)n1`, the “Percent Effect” value (30 µM, 30.03 µM) is listed as -8.75%. On the same count and under the same terms, to `O=C(NCCCn1ccccc1=O)c1cnc(-c2ccsc2)s1` belongs 22.57%; to `O=C(Cn1c(=O)oc2ccccc21)NCC1(O)CCc2ccccc2C1` (configuration not stated), -11.94%. Regarding `Cn1ccnc1C(=O)NCc1cnc2n1CCN(CC1CC1)CC2.O=C(O)C(F)(F)F.O=C(O)C(F)(F)F`, the “Percent Effect” value (30.3 µM, […]) is recorded as -46.77%.

`NC[C@H]1CC[C@H](C(NC(=O)CC2CCCC2)c2ccccn2)CC1` (some centres not stated): for the setting “30.3 µM, […]”, the “Percent Effect” value is -41.17%.

Take `Cc1cc(NC2CCc3ncnn3C2)n2ncnc2n1` (configuration not stated): the “Percent Effect” value (30 µM, 30.03 µM) was -36.85%.
